{"source": "the OligoGym collection", "data": [{"molecular_target": "DUSP3", "assay": "pooled miR-30 sensor sort-seq; sequence = guide strand", "settings": "shRNA", "values": [{"sequence": "TGAGGTTGAACTCCTGTGTGTC", "sensor-assay potency score (higher = more potent)": 0.0433}, {"sequence": "TCTGTCATTGAGCTGGCAGAGC", "sensor-assay potency score (higher = more potent)": -1.17}, {"sequence": "TATGTGATGCCGGAGTCCTTGT", "sensor-assay potency score (higher = more potent)": -1.17}, {"sequence": "TTGACGTGCATGAAGGACCTGC", "sensor-assay potency score (higher = more potent)": 0.645}, {"sequence": "ATTGGTGTTGACGTGCATGAAG", "sensor-assay potency score (higher = more potent)": -1.24}, {"sequence": "TTGTAGAAGTTGGCATTGGTGT", "sensor-assay potency score (higher = more potent)": -0.415}, {"sequence": "TAGGCGATAACTAGCGTTGGGG", "sensor-assay potency score (higher = more potent)": -0.821}, {"sequence": "TTCAGCACATGGGTGATGCCTA", "sensor-assay potency score (higher = more potent)": -0.601}, {"sequence": "TCGTTGAGATCCTGCACCGAGA", "sensor-assay potency score (higher = more potent)": -1.55}]}, {"molecular_target": "DUSP5", "assay": "pooled miR-30 sensor sort-seq; sequence = guide strand", "settings": "shRNA", "values": [{"sequence": "TTGACGTTGAGCGAGCCGCGCA", "sensor-assay potency score (higher = more potent)": -0.861}, {"sequence": "TTGAGGAAGTAGACCCGCGGGC", "sensor-assay potency score (higher = more potent)": -0.647}, {"sequence": "TTCCCTGACACAGTCAATGAAG", "sensor-assay potency score (higher = more potent)": -1.14}, {"sequence": "TCTCACTCTCAATCTTCTCTTG", "sensor-assay potency score (higher = more potent)": -0.536}, {"sequence": "TACAGTAGTCAGCACATGCTGT", "sensor-assay potency score (higher = more potent)": -0.0745}, {"sequence": "TTACATCCACGCAACACTCAGG", "sensor-assay potency score (higher = more potent)": -0.32}, {"sequence": "TAGAAAGTCTCATATCCCCCTT", "sensor-assay potency score (higher = more potent)": -0.306}, {"sequence": "TTGAGTGGGTAGGCACCGGTGC", "sensor-assay potency score (higher = more potent)": -0.999}, {"sequence": "ATTCCGAGTAGAAAGTCTCATA", "sensor-assay potency score (higher = more potent)": -1.1}, {"sequence": "TCCTCTCGCAGCTTCTGCCAGT", "sensor-assay potency score (higher = more potent)": -1.18}, {"sequence": "TTCTGCTGAGCTCTGAGACTGT", "sensor-assay potency score (higher = more potent)": -0.115}, {"sequence": "TATTGCTTCTTGAAAGTGGGAG", "sensor-assay potency score (higher = more potent)": 0.394}, {"sequence": "TCCATTTGTAGTGTAGGTGGGT", "sensor-assay potency score (higher = more potent)": -0.0708}, {"sequence": "TAGCTGACATTTACCACTGGTT", "sensor-assay potency score (higher = more potent)": -0.934}, {"sequence": "TTTACATCCACGCAACACTCAG", "sensor-assay potency score (higher = more potent)": -1.07}, {"sequence": "TTTGAGGAAGTAGACCCGCGGG", "sensor-assay potency score (higher = more potent)": -0.969}, {"sequence": "TTGGCGAGGAACTCGCACTTGG", "sensor-assay potency score (higher = more potent)": -0.725}, {"sequence": "TAGCGCGCCGACACCGCGCCGC", "sensor-assay potency score (higher = more potent)": -0.777}, {"sequence": "ATGCATGGTAGGCACTTCCAAG", "sensor-assay potency score (higher = more potent)": -1.82}, {"sequence": "TTGTAGTGTAGGTGGGTCGCGC", "sensor-assay potency score (higher = more potent)": -0.607}, {"sequence": "TAGTGTAGGTGGGTCGCGCAGG", "sensor-assay potency score (higher = more potent)": -0.939}, {"sequence": "TTAAAAACAAAAATCACAGTTG", "sensor-assay potency score (higher = more potent)": 0.309}, {"sequence": "TGTAGCTGACATTTACCACTGG", "sensor-assay potency score (higher = more potent)": 0.536}, {"sequence": "TTCATAAGGTAAGCCATGCAGA", "sensor-assay potency score (higher = more potent)": -0.386}]}, {"molecular_target": "EAPP", "assay": "pooled miR-30 sensor sort-seq; sequence = guide strand", "settings": "shRNA", "values": [{"sequence": "TTCATTACAAACATTGCTCTAT", "sensor-assay potency score (higher = more potent)": 0.525}, {"sequence": "TAGATGATTCACTTTCTCCGGT", "sensor-assay potency score (higher = more potent)": 0.266}, {"sequence": "TTTATATCTTAGAACCTCCTCT", "sensor-assay potency score (higher = more potent)": 0.652}, {"sequence": "TATATCTTAGAACCTCCTCTTT", "sensor-assay potency score (higher = more potent)": -0.803}, {"sequence": "TTGGTCACCTGTACTGCTCTGT", "sensor-assay potency score (higher = more potent)": 0.00284}, {"sequence": "AAAGACTTCATCCTTGTCGTAG", "sensor-assay potency score (higher = more potent)": -0.0566}, {"sequence": "TAATTCAGCTTCCATCTCCTTT", "sensor-assay potency score (higher = more potent)": -0.368}]}]}
